In PubChem BioAssay:
“And” between values parts separate entries of the source, which are not always exact repeats. Equal entries are not always repeated. More than one record can exist for a structure, and the calls need not agree. The source made the active and inactive calls. Unless noted, the rule behind the calls is not given here.

Key:
[1] = P. berghei load reduction in hepatocytes – cell-based, HepG2, luciferase luminescence, HepG2 viability, primary screen (AID 624349; in the data active = parasite load remaining mostly below about 12%, no sharp cut-off; inactive = mostly above about 10%;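 note: 100% = mean of DMSO negative control wells on the same plate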); details: P. berghei liver stage in HepG2, luciferase luminescence, concentration not given here; parasite load remaining: stronger effect = lower value; viability: measured here: HepG2 viability without parasites
[2] = signal quenchers or enhancers, Cy5 substrate/SSB – biochemical, NIH Clinical Collection, E. coli SSB, artefact control for HCV NS3 helicase inhibitor project (AID 743268); details: Cy5-oligo bound E. coli SSB, fluorescence interference
[3] = system: Hepatitis C virus NS3 helicase; experiment: blockers of NS3h binding to DNA – biochemical, fluorescence polarization, NIH Clinical Collection, primary screen (AID 743270); details: NS3 helicase binding to Cy5-dT15 DNA, stronger effect = higher value, concentration not given here
[4] = molecular target: Single-stranded DNA-binding protein (Escherichia coli (strain K12)) (UniProt P0AGE0); experiment: SSB-ssDNA binding inhibitors – biochemical, fluorescence polarization, NIH Clinical Collection, counter-screen for HCV NS3 helicase inhibitor project (AID 743271; in the data active = inhibition above about 28%); details: E. coli SSB-DNA binding, stronger effect = higher value, concentration not given here
[5] = compounds distorting NS3 helicase fluorescence signal – biochemical, NIH Clinical Collection, artefact control for HCV NS3 helicase inhibitor project (AID 743272); details: fluorescence interference counterscreen, HCV NS3 helicase assay; stronger effect = lower value;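 note: HCV NS3 helicase with a Cy5 labelled single stranded DNA probe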
[6] = system: Neuropilin-2 / VEGF-C interaction (human); experiment: small molecules blocking Neuropilin-2/VEGF-C interaction – biochemical, microplate binding format, z-score (AID 743281); details: microplate NRP2/VEGF-C binding assay; stronger effect = lower value
[7] = Wnt pathway potentiators raising nuclear beta-catenin – imaging, WNT3A-conditioned medium, mouse C2C12, NPC library, primary screen (AID 1117326; in the data active = nuclear beta-catenin stimulation mostly above about 4.2%, no sharp cut-off; inactive = mostly below about 10%); details: stronger effect = higher value

| SMILES | parasite load remaining [1] | viability [1] | fluorescence ratio [2] | inhibition [3] | inhibition [4] | fluorescence ratio [5] | outcome [6] | nuclear beta-catenin stimulation ([7]; at 10 µM) | nuclear beta-catenin stimulation ([7]; stimulation, at 2 µM) [%] | z-score [6] |
| --- | --- | --- | --- | --- | --- | --- | --- | --- | --- | --- |
| Nc1nc2c(ncn2CCC(CO)CO)c(=O)[nH]1 | 89.5% (inactive) and 22.2% (inactive) | 82.6% and 70.5% | 1.05 (inactive) | 2.77% (inactive) | -1.64% (inactive) | 1.01 (inactive) | inactive | 0.5% (inactive) | 1.8 | – |
| CC(C)(O)c1ccccc1CC[C@@H](SCC1(CC(=O)O)CC1)c1cccc(/C=C/c2ccc3ccc(Cl)cc3n2)c1 | 105% (inactive) and 55% (inactive) | 73.6% and 151% | 0.98 (inactive) | 6.73% (inactive) | 4.52% (inactive) | 1.03 (inactive) | – | 9.7% (inactive) | -0.2 | -0.15 (inactive) |
| CCc1nn(CCCN2CCN(c3cccc(Cl)c3)CC2)c(=O)n1CCOc1ccccc1 | 9.1% (inactive) and 13.5% (inactive) | 58.6% and 64.5% | 0.98 (inactive) | -1.19% (inactive) | 3.75% (inactive) | 0.99 (inactive) | – | -1% (inactive) | 3 | 0.854 (inactive) |
| COC(=O)CCc1ccc(OCC(O)CNC(C)C)cc1 (configuration not stated) | 82.9% (inactive) and 30.6% (inactive) | 72.2% and 73% | 1.05 (inactive) | -1.98% (inactive) | -5.49% (inactive) | 1.01 (inactive) | – | -2% (inactive) | 0.1 | 0.0866 (inactive) |
| CC(=O)Oc1ccccc1C(=O)Nc1ncc([N+](=O)[O-])s1 | 0.07% (inactive) | 55.1% | 1 (inactive) | 2.77% (inactive) | 4.52% (inactive) | 1 (inactive) | – | 13.9% (inactive) | 2 | -0.0903 (inactive) |
| O=C1CCc2ccc(OCCCCN3CCN(c4cccc(Cl)c4Cl)CC3)cc2N1 | 37.5% (inactive) and 20.9% (inactive) and 45.9% (inactive) | 98.8% and 60.3% and 100% | 1 (inactive) | 1.98% (inactive) | 4.52% (inactive) | 1.02 (inactive) | – | 2.8% (inactive) | 0.4 | 1.76 (inactive) |
| O=C(O)CCNC(=O)c1ccc(N=Nc2ccc(O)c(C(=O)O)c2)cc1 | 105% (inactive) and 63.3% (inactive) | 90.8% and 75.1% | 0.93 (inactive) | -2.84% (inactive) | 1.97% (inactive) | 0.94 (inactive) | inactive | 0.8% (inactive) | 0.3 | – |
| COC(=O)C1=C(C)NC(C)=C(C(=O)OCC(C)C)C1c1ccccc1[N+](=O)[O-] (configuration not stated) | – | – | 0.95 (inactive) | 4.36% (inactive) | -0.87% (inactive) | 0.91 (inactive) | – | 6% (inactive) | 3.3 | -0.886 (inactive) |
| O=c1c(-c2ccccc2)c1-c1ccccc1 | 7.97% (inactive) | 65.5% | 0.98 (inactive) | -0.4% (inactive) | 1.44% (inactive) | 0.79 (active) | – | 40.6% (active) | 22.6 | -0.326 (inactive) |
| CN(CCOc1ccc(NS(C)(=O)=O)cc1)CCc1ccc(NS(C)(=O)=O)cc1 | 94% (inactive) and 61.2% (inactive) | 70% and 214% | – | – | – | – | – | -0.7% (inactive) | 1.6 | -1.11 (inactive) |
| CN(C)CCCSc1ccccc1NC(=O)/C=C/c1ccccc1 | 53.7% (inactive) and 10.2% (inactive) | 56.6% and 65.5% | 0.99 (inactive) | 0.4% (inactive) | -2.41% (inactive) | 0.97 (inactive) | – | 1.7% (inactive) | 1.1 | -0.209 (inactive) |
| COc1ccc(C(=O)NCc2ccc(OCCN(C)C)cc2)cc1OC | 97.5% (inactive) and 24.6% (inactive) | 80.4% and 69% | 1.04 (inactive) | 1.19% (inactive) | 2.98% (inactive) | 1.05 (inactive) | – | -0.3% (inactive) | 1 | -0.08 (inactive) |
| CC[C@@]1(O)C(=O)OCc2c1cc1n(c2=O)Cc2cc3c(CN(C)C)c(O)ccc3nc2-1 | – | – | 1.05 (inactive) | 1.98% (inactive) | 3.75% (inactive) | 1.02 (inactive) | – | 55.8% (active) | 20.6 | 1.52 (inactive) |
| COc1cc(C(=O)NS(=O)(=O)c2ccccc2C)ccc1Cc1cn(C)c2ccc(NC(=O)OC3CCCC3)cc12 | 103% (inactive) and 39.6% (inactive) | 73.8% and 104% | 0.99 (inactive) | 16.2% (active) | 25.3% (inactive) | 1.03 (inactive) | – | 0.1% (inactive) | 0.4 | -5.32 (active) |
| OCc1cccnc1 | 56.9% (inactive) | 66.4% | 0.93 (inactive) | -1.09% (inactive) | -1.18% (inactive) | 0.87 (inactive) | – | 0.5% (inactive) | 1 | -0.624 (inactive) |
| CCOC(=O)[C@H](CCc1ccccc1)N[C@@H](C)C(=O)N1[C@H](C(=O)O)C[C@@H]2CCC[C@@H]21 | – | – | 1.01 (inactive) and 1.04 (inactive) | -1.98% (inactive) and -3.18% (inactive) | -0.1% (inactive) and -0.48% (inactive) | 0.79 (active) and 1.02 (inactive) | – | 0.8% (inactive) | 1.9 | -0.497 (inactive) |
| O=C1c2cccc3c2[C@H](CCC3)CN1[C@@H]1CN2CCC1CC2 | 80.1% (inactive) | 69.6% | 0.94 (inactive) | -1.09% (inactive) | 9.84% (inactive) | 0.96 (inactive) | – | 0.4% (inactive) | 1.5 | -0.136 (inactive) |
| CCN1CCN(c2cc3c(cc2F)c(=O)c(C(=O)O)cn3C2CC2)CC1 | 29.1% (inactive) and 34.1% (inactive) and 1.73% (inactive) | 97.4% and 66.5% and 68.5% | 1 (inactive) | 0.66% (inactive) | 0.39% (inactive) | 0.97 (inactive) | – | 0.9% (inactive) | 0.3 | -0.441 (inactive) |
| O=C(c1ccc(F)cc1)C1CCN(CCn2c(=S)[nH]c3ccccc3c2=O)CC1 | 28.9% (inactive) | 66.9% | 1.05 (inactive) | 10.7% (inactive) | 26.1% (inactive) | 1.06 (inactive) | – | 2.2% (inactive) | -0.2 | 0.126 (inactive) |
| CC(Cc1ccccc1)(NC(=O)CN)c1ccccc1 (configuration not stated) | 118% (inactive) | 74.8% | 1.07 (inactive) | 5.15% (inactive) | 6.83% (inactive) | 1.03 (inactive) | – | 0.8% (inactive) | 0 | 1.57 (inactive) |
| NCC1CCC(C(=O)Oc2ccc(CCC(=O)O)cc2)CC1 (configuration not stated) | 104% (inactive) | 78.2% | 1.02 (inactive) | -1.98% (inactive) | -3.18% (inactive) | 0.94 (inactive) | – | 0.5% (inactive) | 1 | -0.934 (inactive) |
| O=C1CC2(CCCC2)CC(=O)N1CCNCC1COc2ccccc2O1 (configuration not stated) | 46.8% (inactive) | 69.1% | 0.98 (inactive) | -8.95% (inactive) | -4.33% (inactive) | 0.98 (inactive) | – | 0.9% (inactive) | 0.6 | 0.317 (inactive) |
| CC(=O)OCC(=O)NCCCOc1cccc(CN2CCCCC2)c1 | 165% (inactive) and 103% (inactive) and 34.4% (inactive) | 104% and 78.4% and 85% | 1.04 (inactive) | -0.4% (inactive) | -0.1% (inactive) | 1.02 (inactive) | – | 1.8% (inactive) | 0.4 | -0.306 (inactive) |
